From ChEMBL document CHEMBL4513216, “Probing the Open Global Health Chemical Diversity Library for Multistage-Active Starting Points for Next-Generation Antimalarials” (ACS Infect Dis, 2020)
Hit rate of the full screen: of about 69,000 compounds, about 8,600 (12%) showed an effect of 50% or more. The sample holds strong results, similar compounds and a random draw of the others, so the mix is not that of the screen.

test system: Plasmodium berghei; assay: Screen against P. berghei liver stage (PbLuc), transformed with Luciferase, at 10uM; assay type: functional, HepG2; conditions: tested at 10 uM

Row | SMILES | INHIBITION [%]
1 | CCc1cnc(NCCS(=O)(=O)N(C)C)nc1 | 61.3
2 | CC1CN(CC(=O)NCc2ccccc2)CCN1Cc1nccn1C (stereo unspecified) | 22.93
3 | c1ccc2c(c1)CC(Cc1cc(N3CCCC3)cnn1)CO2 (stereo unspecified) | 13
4 | COc1cccc2cc(CNC(=O)N3CCC(N4CCCC4)C3)oc12 (stereo unspecified) | 54.4
5 | Cc1c(NC(=O)c2ccc(Br)cc2)c(C(=O)N(C)C)nn1C | 17.6
6 | CC(Cn1cccn1)C(=O)N1CCCN(Cc2cscn2)CC1 (stereo unspecified) | -0.29
7 | CC(C)Nc1nc(N2CCCC2)nc2c1CN(S(C)(=O)=O)CC2 | -29
8 | CCN(CC)CC(=O)N1CCN(CCc2ccncc2)CC1 | 52.6
9 | COc1cc(C)nc(N2CCN(C(=O)CN(C)C3CC3)CC2)n1 | -3.18
10 | O=C(CNCC1CCCN1c1cccnn1)NCCc1cccs1 (stereo unspecified) | 28
11 | C[C@@H]1CN(Cc2cc(C(F)(F)F)ccc2F)CC[C@@]1(O)C1CC1 | -45
12 | CC(=O)N1CCCn2nc(CNC(=O)N3CCCCC3)cc2C1 | 14.3
13 | Cc1n[nH]c(C)c1C1CCCN1C(=O)Cc1cccc(F)c1 (stereo unspecified) | 40.2
14 | CCN1CCCC12CCN(C(=O)c1ccsc1)CC2 | 36.9
15 | CC(C)(C)CN(CCC#N)C(=O)c1cccc(CC#N)c1 | 80
16 | COc1cccc([C@@H]2CCN(Cc3ccc4ccccc4n3)C[C@H]2O)c1 | -18.4
17 | COc1cccc(C(=O)Nc2ccc(OC3CCN(C)CC3)cc2)c1 | 49.2
18 | Cc1nc2n(n1)CC(Nc1ncnc3c1CCC3)CC2 (stereo unspecified) | 41.5
19 | O=C([C@H]1C[C@H]2OCC[C@H]2N(C(=O)c2ccncc2)C1)N1CCCC1 | -23.8
20 | COCCN1CCCC(c2ccnc3c(C(N)=O)cnn23)C1 (stereo unspecified) | 37.7
21 | CC(C(N)=O)N1CCN(c2ncc(Br)cn2)CC1 (stereo unspecified) | 21.8
22 | CS(=O)(=O)CCCSCc1ccc(Br)c(F)c1 | -59.7

Row | SMILES | INHIBITION [%]
23 | N[C@@H](Cc1c[nH]cn1)C(=O)N1CCC(Oc2ccc(F)cc2)CC1 | 42.8
24 | CCc1cnc(N2CC[C@@H]3CN(C(C)=O)CCO[C@@H]3C2)nc1 | 45.8
25 | O=C(CS(=O)(=O)c1ccccn1)NC1CCCc2ccccc21 (stereo unspecified) | -17.8
26 | CCNc1ncc(C(=O)N[C@H](C(N)=O)c2ccccc2)cn1 | 17.1
27 | COc1cccc(CN(C)C(=O)CCC(=O)c2ccc(Cl)cc2)c1OC | 40.1
28 | O=C(O)c1ccnc(-c2ccnc(N3CCC(F)(F)CC3)n2)c1 | 30.3
29 | CCc1nc(C)c(C(=O)NCCNc2ncccc2C#N)s1 | 2.3
30 | CC(C)n1nc(CNc2ncccn2)c2c1CN(C1CCOCC1)CC2 | -18.2
31 | CCn1cc(CN2CCCN(C(=O)c3sccc3C#N)CC2)cn1 | 24
32 | CC(=O)N1CCCC1c1nccnc1Nc1ncccn1 (stereo unspecified) | -107
33 | CC(O)(CNC(=O)c1cccnc1-n1cccn1)c1cccs1 (stereo unspecified) | 35.4
34 | Cc1ccc(OCC(=O)NS(=O)(=O)c2c(C)noc2C)cc1C | 6.14
35 | O=C(NCCc1ccncc1)[C@@H]1CC[C@@H]2[C@@H](CCN2Cc2ccco2)O1 | 31.7
36 | Cc1cc(O)n2nc(C3CCN(C(=O)c4ccccn4)CC3)cc2n1 | 7.55
37 | Cc1nnsc1C(=O)N1CCN(C(=O)C2CCC2)[C@@H]2CS(=O)(=O)C[C@@H]21 | 47.2
38 | CCn1ccnc1CN(C)C1CCCN(Cc2ccccc2F)C1 (stereo unspecified) | -11.3
39 | O=C(CC1CC1)N[C@@H]1CN(Cc2ccncc2)C[C@@H]2CCCO[C@@H]21 | 33.4
40 | c1cc(CCN2CCN(c3ccc4nncn4n3)CC2)ccn1 | -33.7
41 | Cc1nc(CN2CCN(c3ncnc4ccccc34)CC2)no1 | 94.1
42 | COCC(=O)N1CC[C@]2(O)CCN(C(=O)CCc3ccsc3)C[C@@H]2C1 | 26.9
43 | CC(C)(C)c1noc(CCC(=O)NCC2CCS(=O)(=O)C2)n1 (stereo unspecified) | 26.4
44 | CC(C)CC(c1nc(-c2cnn(C)c2)no1)N1CCCCC1=O (stereo unspecified) | 38.7

Row | SMILES | INHIBITION [%]
45 | Oc1cc(C2CCCCN2C2CCCC2)nc(-c2ccncc2)n1 (stereo unspecified) | 16.5
46 | O=C(c1cc(C2CC2)[nH]n1)N1CCN(Cc2ccccc2)CC1 | -26.6
47 | O=C1C(N2CCOCC2)CCCN1Cc1cccc(C(F)(F)F)c1 (stereo unspecified) | 50.8
48 | O=C(O)CCn1ccc(=O)c2cc(F)ccc21 | 38.1
49 | CC(C)Cc1cc(NC(=O)c2n[nH]c3ccccc23)n(C)n1 | 56.6
50 | CC1c2ncc(CN3CCN(C)CC3)n2CCN1Cc1cnn(C)c1 (stereo unspecified) | 33.2
51 | CN(C)CCOCC1CN(Cc2cccc(F)c2)Cc2nccn2C1 (stereo unspecified) | 86.7
52 | O=C(Cc1ccsc1)N1CCC(O)(CN2CCc3ccccc3C2)C1 (stereo unspecified) | 30.8
53 | Cc1noc(C)c1CN1CCCC(c2noc(C3CC3)n2)C1 (stereo unspecified) | -12.2
54 | O=C(CCCc1ccccc1)Nc1cnc(N2CCOCC2)nc1 | -33.3
55 | Cc1ccc(N2CC[C@H]3CN(C(=O)c4ccn(C)n4)C[C@H]3C2)nn1 | 75.6
56 | O=S(=O)(c1ccccc1)N1C[C@@H]2COC[C@]2(CN2CCOCC2)C1 | 9.79
57 | O=c1n(Cc2ccc(C(F)(F)F)cc2)nc2ncccn12 | -80.9
58 | CCOCCCNC(=O)c1nc2c(s1)CCCN2c1ccc(C)nn1 | 35.8
59 | Cc1cnn(Cc2cc(F)ccc2F)c1NC(=O)CNC(=O)C1CC1 | 72.3
60 | CCN(CCO)Cc1ccc(Br)c2cccnc12 | 7.07
61 | Cc1cc(N(C)CCCn2cccn2)nc(-c2cccnc2)n1 | -37.2
62 | CCc1cccc(N2CCC(NC(=O)C3CCCO3)CC2)c1 (stereo unspecified) | 48.2
63 | O=C(O)CC1COCCN1Cc1ccccc1OCCc1ccccc1 (stereo unspecified) | 1.95
64 | c1cncc(OC[C@@H]2CCC[C@@]23CN(Cc2nccs2)CCO3)c1 | 66
65 | Cc1ccc(NCc2cncc3c2CCN(C(=O)C2CC=CC2)C3)nn1 | -25
66 | Cc1ccc(-c2cc(N)c(=O)n(CC(=O)NCC3CCCCC3)n2)s1 | 39.2

Row | SMILES | INHIBITION [%]
67 | CN1CC2(CCN(C(=O)Cn3ncc4ccccc4c3=O)CC2)OC1=O | 36.3
68 | O=C(c1ccoc1)N1CCC2(CC1)COC(COc1ccccn1)C2 (stereo unspecified) | 73.6
69 | COc1cc(NC2CCCN(c3ncccn3)C2)cc(OC)c1 (stereo unspecified) | 23.1
70 | COCCC(=O)N1CCCC(CCC(=O)NCc2ccccc2F)C1 (stereo unspecified) | -4.12
71 | Cc1ccc(-c2cc(-c3c(C)nn(CCO)c3C)c(C#N)c(N)n2)cc1 | 14.1
72 | Cc1nccn1-c1ccc(CNS(=O)(=O)N2CCCCC2C)cn1 (stereo unspecified) | 43.9
73 | COc1cc(C(=O)N2CC(Oc3ccccc3Cl)C2)ccn1 | 27.5
74 | CS(=O)(=O)CC(=O)N1C[C@H]2CCC[C@@]2(COc2ccccn2)C1 | -0.453
75 | CCC(CC)NC(=O)c1cccnc1-n1cccn1 | 55.9
76 | O=C1CCN(CCCS(=O)(=O)c2ccc(Cl)cc2)CCN1 | 20.6
77 | CN(C)C(CNC(=O)c1nc(N2CCCC2)ncc1Cl)c1ccco1 (stereo unspecified) | 26
78 | NC(=O)C1=NC2=NS(=O)(=O)c3ccccc3N2N1Cc1ccc(Cl)cc1 | 59.7
79 | Cc1cccc(N2CCC(NCc3cnc(C4CCC4)s3)CC2)n1 | 36.5
80 | CC[C@@H]1N(Cc2ccoc2)CCC[C@]12CCC(=O)N2CCOC | -11.2
81 | CCO[C@H]1CO[C@@]2(CCN(Cc3ccc4c(c3)OCO4)C2)C1 | -20.8
82 | Cc1cccc(-c2ccc(C(=O)NCC3CCCO3)c(=O)[nH]2)c1 (stereo unspecified) | -29.1
83 | CCN(Cc1cccc2c1OCO2)CC1CCCO1 (stereo unspecified) | 50.5
84 | COCC(=O)N1CCC2(CC1)CN(S(C)(=O)=O)Cc1ccccc1O2 | 14.94
85 | Cc1cc(CN2C[C@H](OCC3CCOCC3)[C@H]3COC[C@H]32)oc1C | 44.4
86 | CCCOCCCNc1nccc(-c2cn(C)nc2C)n1 | -49.8
87 | Nc1nc2c(c3c1C(=O)NC3=O)CCCC2 | 70.7
88 | CC(C)Nc1nc2c(c(NC3CC3)n1)CN(C(=O)Cc1ccsc1)CC2 | 83.7

Row | SMILES | INHIBITION [%]
89 | CN(C)c1ncc(-c2ccc(C(N)=O)cc2)c(C2CNCCO2)n1 (stereo unspecified) | -28.9
90 | Cc1nc(C)n(C2CCCN(C(=O)c3ccc4nccn4c3)C2)n1 (stereo unspecified) | 20.8
91 | CC(C)n1c2ccccc2c2c1cc(C(=O)N(C)C)n2C(=O)N(C)C | 47.5
92 | CC(C)c1nn(C)c(N2CCOCC2)c1CNCCC(=O)N(C)C | 24.95
93 | CC(C)c1nn(C)c(Cl)c1CNCc1cccnc1N(C)C | 57.5
94 | CC1(C)CC(CN2CCC3(CCC(=O)N(C4CCC4)C3)CC2)CCO1 (stereo unspecified) | 6.27
95 | CN1CC(c2ccccc2)CC2(CCN(Cc3ncc[nH]3)CC2)C1 (stereo unspecified) | 49.9
96 | CSCC1CCCN(c2ncnc3oc(C)nc23)C1 (stereo unspecified) | -0.532
97 | CC(C)(N)C(=O)N1CCCC(C(=O)c2ccc(C(C)(C)C)cc2)C1 (stereo unspecified) | 36.8
98 | CCc1nc(C2CCCN2Cc2nc(C3CC3)no2)no1 (stereo unspecified) | -34.9
99 | CCCc1cc(=O)[nH]c(-c2ccccc2CN(C)CCn2cccn2)n1 | 16.1
100 | Cc1nc(CNC2CCCN(c3cccnn3)C2)no1 (stereo unspecified) | 26.5
101 | COCCOc1ccc(CNc2nc3ccccc3nc2N)cn1 | 80.9
102 | CCc1nc(C2CCCN2C(=O)c2nccnc2N)no1 (stereo unspecified) | -3.18
103 | CCCNC(=O)c1cccc2ncccc12 | 26.7
104 | COc1ccc(CN2CCOC3(CCCN(c4nnc(C)o4)C3)C2)cc1 (stereo unspecified) | 31.8
105 | Cc1noc(C)c1S(=O)(=O)N1CCC(Oc2ccccn2)CC1 | 45.7
106 | Cc1ccn(CC(=O)NCCCOc2ccccc2F)c(=O)c1 | 10.9
